# According to article PMC7862700, “An all-to-all approach to the identification of sequence-specific readers for epigenetic DNA modifications on cytosine”:
# Columns and labels:
# Assay in all cases: DAPPL (digital affinity profiling via proximity ligation, sequencing); 10 mM Tris-HCl pH 7.5, 50 mM NaCl, 1 mM DTT, 4% glycerol, room temperature, 30 min; GST-TFs on glutathione beads, 16-mer random dsDNA library, 0.1% formaldehyde crosslink after washing; high values mean tight binding
# Details in all cases: protein: recombinant; tags: N-terminal GST; dsDNA, one strand shown
# ELK1 = biological target: T1, ELK1 (Homo sapiens, UniProt P19419 1-428)
# T1 sequence: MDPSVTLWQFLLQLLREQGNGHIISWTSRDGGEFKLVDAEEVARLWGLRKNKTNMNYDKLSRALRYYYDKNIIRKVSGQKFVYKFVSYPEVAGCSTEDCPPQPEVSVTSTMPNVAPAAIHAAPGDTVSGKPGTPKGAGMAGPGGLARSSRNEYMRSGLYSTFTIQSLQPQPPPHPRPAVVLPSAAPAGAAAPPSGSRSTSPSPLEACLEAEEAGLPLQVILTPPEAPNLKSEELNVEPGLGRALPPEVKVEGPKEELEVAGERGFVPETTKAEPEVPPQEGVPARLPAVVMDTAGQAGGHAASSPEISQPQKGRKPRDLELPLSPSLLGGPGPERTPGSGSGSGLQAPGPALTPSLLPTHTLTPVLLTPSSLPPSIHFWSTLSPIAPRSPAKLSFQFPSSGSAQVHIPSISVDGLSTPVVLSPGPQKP
# How it was run: (§1)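 Human transcription factors fused to GST were expressed in yeast, captured on glutathione beads, given DNA barcodes and pooled with a GST-only negative control. Pools were incubated with 200 nmole of a 16-mer random double-stranded DNA library in Tris/NaCl/DTT/glycerol buffer at room temperature for 30 min. They were then washed, crosslinked with 0.1% formaldehyde, proximity-ligated (BsaI/T4 ligase, 1 h, 37 °C), PCR-amplified and sequenced on an Illumina NextSeq500. Binding signal is each 6-mer's read frequency for a factor divided by its frequency for the GST control.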
# GABPA = biological target: T2, GABPA (Homo sapiens, UniProt Q06546 1-454)
# T2 sequence: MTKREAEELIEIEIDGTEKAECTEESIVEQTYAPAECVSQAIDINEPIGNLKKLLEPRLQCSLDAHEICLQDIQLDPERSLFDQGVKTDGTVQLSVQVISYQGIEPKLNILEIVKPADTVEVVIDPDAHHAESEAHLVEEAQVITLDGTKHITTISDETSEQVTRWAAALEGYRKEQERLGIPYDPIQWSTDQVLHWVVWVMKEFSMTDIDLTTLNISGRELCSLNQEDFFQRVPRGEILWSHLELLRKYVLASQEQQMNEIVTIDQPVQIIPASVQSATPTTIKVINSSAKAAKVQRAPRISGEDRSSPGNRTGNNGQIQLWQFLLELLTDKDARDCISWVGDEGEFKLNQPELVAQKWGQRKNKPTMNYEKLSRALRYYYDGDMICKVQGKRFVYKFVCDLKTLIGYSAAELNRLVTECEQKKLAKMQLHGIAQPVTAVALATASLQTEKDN
# How it was run: as §1
# ERG = biological target: T3, ERG (Homo sapiens, UniProt P11308 1-479)
# T3 sequence: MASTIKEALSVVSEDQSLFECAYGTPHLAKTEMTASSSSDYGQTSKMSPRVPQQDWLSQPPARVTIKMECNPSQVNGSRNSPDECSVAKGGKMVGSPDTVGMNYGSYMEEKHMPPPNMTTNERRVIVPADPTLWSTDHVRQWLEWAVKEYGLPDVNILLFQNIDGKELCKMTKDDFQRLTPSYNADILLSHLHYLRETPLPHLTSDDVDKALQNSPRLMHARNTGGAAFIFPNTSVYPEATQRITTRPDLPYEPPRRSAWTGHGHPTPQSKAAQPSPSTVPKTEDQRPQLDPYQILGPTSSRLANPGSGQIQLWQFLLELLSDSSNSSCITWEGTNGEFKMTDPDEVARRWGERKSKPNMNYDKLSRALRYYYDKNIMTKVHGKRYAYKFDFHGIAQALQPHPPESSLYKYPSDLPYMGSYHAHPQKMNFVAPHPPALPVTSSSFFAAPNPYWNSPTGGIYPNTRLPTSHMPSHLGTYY
# How it was run: as §1
# ELF1 = ELF1 (Homo sapiens, UniProt P32519 1-619)
# Chain of ELF1 (P32519 whole entry): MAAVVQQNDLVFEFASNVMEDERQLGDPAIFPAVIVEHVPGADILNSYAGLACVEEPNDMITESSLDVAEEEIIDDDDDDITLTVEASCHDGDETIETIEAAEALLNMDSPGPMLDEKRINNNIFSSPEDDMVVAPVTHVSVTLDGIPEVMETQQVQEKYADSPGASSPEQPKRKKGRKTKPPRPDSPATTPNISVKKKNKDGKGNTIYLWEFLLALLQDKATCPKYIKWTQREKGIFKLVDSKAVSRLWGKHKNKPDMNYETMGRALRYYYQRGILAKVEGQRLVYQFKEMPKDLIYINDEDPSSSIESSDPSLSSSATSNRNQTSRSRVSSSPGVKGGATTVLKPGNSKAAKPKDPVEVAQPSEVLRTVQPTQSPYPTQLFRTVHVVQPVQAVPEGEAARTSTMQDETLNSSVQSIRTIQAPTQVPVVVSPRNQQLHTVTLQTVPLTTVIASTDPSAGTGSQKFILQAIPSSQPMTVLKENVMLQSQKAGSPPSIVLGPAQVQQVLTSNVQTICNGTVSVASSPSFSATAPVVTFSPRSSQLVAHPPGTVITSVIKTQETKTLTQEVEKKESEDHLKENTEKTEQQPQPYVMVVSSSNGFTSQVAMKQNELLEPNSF
# How it was run: as §1
# EHF = biological target: T4, EHF (Homo sapiens, UniProt Q9NZC4 1-300)
# T4 sequence: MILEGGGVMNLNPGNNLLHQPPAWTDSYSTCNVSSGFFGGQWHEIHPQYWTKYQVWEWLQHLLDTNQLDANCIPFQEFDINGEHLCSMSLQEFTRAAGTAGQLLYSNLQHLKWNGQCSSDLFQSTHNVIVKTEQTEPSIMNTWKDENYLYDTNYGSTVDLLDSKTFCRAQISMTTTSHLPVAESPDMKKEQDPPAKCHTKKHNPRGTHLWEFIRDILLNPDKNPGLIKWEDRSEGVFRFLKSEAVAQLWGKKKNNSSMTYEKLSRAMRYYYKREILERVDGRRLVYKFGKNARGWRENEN
# How it was run: as §1
# SPIB = SPIB (Homo sapiens, UniProt Q01892 1-262)
# Chain of SPIB (Q01892 whole entry): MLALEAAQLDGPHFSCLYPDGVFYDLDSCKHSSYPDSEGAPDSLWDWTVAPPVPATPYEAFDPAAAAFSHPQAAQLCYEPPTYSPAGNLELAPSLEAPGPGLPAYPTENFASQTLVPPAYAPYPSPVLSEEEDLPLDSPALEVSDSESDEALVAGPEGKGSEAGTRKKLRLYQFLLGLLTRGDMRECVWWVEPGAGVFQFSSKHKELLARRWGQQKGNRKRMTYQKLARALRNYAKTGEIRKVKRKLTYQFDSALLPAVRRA
# How it was run: as §1
# FEV = biological target: T5, FEV (Homo sapiens, UniProt Q99581 1-238)
# T5 sequence: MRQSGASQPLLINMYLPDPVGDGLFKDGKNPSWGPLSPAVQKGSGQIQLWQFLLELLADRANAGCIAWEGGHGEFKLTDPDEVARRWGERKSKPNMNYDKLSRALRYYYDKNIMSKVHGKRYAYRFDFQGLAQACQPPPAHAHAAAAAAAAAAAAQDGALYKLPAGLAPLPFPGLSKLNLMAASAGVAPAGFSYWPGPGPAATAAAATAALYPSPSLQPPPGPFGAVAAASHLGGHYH
# How it was run: as §1
# ETV5 = ETV5 (Homo sapiens, UniProt P41161 1-510)
# Chain of ETV5 (P41161 whole entry): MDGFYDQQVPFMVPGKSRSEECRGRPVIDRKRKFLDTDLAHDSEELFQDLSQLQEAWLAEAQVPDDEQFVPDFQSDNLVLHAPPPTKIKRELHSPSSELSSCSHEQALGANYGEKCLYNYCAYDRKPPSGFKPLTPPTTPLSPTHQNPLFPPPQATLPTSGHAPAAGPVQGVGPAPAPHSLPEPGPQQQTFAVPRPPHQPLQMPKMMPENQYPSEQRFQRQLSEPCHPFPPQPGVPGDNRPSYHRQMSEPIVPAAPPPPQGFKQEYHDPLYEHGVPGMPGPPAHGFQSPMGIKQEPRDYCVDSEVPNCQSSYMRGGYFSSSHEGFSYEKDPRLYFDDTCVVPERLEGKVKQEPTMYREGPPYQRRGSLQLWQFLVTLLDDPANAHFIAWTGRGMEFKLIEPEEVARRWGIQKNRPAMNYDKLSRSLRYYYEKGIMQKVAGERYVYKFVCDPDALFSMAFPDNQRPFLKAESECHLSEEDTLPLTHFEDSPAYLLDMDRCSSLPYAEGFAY
# How it was run: as §1
# ELF4 = ELF4 (Homo sapiens, UniProt Q99607 1-663)
# Chain of ELF4 (Q99607 whole entry): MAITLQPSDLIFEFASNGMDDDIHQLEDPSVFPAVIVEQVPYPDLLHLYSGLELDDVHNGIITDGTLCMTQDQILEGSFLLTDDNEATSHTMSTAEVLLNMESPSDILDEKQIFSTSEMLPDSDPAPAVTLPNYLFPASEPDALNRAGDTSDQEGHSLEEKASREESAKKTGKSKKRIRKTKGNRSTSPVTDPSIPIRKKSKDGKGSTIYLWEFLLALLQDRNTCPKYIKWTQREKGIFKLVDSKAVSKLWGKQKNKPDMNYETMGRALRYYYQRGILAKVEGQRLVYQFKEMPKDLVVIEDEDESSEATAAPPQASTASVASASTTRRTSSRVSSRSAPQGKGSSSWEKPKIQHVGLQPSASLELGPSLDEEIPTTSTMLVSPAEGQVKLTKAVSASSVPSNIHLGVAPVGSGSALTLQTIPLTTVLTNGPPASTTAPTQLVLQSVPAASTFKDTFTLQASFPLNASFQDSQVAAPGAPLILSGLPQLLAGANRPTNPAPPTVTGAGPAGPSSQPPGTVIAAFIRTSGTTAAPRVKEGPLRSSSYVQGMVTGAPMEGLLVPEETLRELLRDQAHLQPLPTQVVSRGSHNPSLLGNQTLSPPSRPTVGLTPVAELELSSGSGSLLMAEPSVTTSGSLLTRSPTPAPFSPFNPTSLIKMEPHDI
# How it was run: as §1
# ELK4 = biological target: T6, ELK4 (Homo sapiens, UniProt P28324-2 1-405)
# T6 sequence: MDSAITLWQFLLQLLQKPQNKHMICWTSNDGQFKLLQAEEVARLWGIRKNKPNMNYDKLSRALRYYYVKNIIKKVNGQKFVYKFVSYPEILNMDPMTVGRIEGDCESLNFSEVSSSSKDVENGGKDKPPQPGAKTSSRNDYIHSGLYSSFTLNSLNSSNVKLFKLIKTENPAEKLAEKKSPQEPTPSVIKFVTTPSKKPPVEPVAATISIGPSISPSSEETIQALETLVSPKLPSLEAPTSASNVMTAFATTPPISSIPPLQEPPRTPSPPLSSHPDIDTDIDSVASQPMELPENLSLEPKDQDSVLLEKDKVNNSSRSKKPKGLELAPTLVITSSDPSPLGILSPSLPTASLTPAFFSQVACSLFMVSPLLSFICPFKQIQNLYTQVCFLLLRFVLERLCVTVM
# How it was run: as §1
# ETV2 = biological target: T7, ETV2 (Homo sapiens, UniProt O00321 1-342)
# T7 sequence: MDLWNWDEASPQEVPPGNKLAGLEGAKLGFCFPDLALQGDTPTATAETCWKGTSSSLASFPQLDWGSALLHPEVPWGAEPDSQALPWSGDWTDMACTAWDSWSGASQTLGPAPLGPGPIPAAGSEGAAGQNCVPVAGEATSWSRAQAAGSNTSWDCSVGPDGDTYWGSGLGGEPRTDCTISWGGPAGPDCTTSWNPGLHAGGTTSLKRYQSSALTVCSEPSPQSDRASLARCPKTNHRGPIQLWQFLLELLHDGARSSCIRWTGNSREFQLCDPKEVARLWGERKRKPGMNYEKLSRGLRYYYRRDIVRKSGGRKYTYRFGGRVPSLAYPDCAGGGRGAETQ
# How it was run: as §1
# ELF3 = biological target: T8, ELF3 (Homo sapiens, UniProt P78545 1-371)
# T8 sequence: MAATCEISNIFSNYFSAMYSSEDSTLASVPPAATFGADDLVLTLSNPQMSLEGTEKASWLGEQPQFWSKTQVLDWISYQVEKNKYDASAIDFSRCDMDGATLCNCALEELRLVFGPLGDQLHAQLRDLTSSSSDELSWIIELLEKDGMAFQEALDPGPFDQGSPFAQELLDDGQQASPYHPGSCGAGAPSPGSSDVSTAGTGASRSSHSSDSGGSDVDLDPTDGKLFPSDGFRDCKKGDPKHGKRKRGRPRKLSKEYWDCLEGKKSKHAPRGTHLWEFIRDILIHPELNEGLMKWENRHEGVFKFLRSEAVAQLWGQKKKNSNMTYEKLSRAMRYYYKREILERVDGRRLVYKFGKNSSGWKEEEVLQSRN
# How it was run: as §1
# ETV1 = ETV1 (Homo sapiens, UniProt P50549 1-477)
# Chain of ETV1 (P50549 whole entry): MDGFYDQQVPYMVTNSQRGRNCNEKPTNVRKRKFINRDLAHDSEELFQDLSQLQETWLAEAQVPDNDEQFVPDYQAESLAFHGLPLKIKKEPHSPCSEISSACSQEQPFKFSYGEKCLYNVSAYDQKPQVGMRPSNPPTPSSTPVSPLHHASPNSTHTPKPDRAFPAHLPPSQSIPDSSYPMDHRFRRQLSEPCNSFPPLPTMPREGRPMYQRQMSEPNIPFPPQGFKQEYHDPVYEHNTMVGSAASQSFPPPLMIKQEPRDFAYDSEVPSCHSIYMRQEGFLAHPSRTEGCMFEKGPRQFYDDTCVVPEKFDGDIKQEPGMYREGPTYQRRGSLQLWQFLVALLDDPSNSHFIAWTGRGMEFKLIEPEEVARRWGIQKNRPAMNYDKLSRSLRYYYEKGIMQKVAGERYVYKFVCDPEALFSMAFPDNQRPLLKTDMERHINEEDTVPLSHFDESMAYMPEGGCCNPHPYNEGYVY
# How it was run: as §1
# ERF = biological target: T9, ERF (Homo sapiens, UniProt P50548 1-548)
# T9 sequence: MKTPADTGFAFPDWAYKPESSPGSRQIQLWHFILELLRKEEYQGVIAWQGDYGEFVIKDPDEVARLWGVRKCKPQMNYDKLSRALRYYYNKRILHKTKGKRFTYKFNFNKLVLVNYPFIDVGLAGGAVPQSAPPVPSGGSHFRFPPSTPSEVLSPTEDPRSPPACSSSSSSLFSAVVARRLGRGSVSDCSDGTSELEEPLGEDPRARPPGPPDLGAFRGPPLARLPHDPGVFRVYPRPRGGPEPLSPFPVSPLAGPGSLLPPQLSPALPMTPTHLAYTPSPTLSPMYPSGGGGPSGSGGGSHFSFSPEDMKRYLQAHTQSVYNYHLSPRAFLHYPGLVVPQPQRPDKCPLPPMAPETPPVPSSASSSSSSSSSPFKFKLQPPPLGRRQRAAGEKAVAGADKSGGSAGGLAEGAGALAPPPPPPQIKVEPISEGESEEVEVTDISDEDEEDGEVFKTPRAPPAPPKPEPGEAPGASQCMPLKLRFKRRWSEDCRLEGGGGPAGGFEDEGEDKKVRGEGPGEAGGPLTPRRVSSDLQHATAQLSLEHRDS
# How it was run: as §1
# ETV3L = biological target: T10, ETV3L (Homo sapiens, UniProt Q6ZN32 1-361)
# T10 sequence: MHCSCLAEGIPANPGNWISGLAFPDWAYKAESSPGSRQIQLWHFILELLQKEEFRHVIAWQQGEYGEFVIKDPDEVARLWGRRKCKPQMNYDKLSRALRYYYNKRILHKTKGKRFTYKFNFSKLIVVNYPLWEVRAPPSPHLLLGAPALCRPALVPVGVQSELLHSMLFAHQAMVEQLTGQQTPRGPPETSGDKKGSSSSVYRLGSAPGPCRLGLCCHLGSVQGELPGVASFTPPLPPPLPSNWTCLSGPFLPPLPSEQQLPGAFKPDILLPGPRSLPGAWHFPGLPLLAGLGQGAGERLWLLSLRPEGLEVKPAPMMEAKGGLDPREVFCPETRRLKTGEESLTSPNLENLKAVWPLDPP
# How it was run: as §1
# ETS2 = biological target: T11, ETS2 (Homo sapiens, UniProt P15036 1-469)
# T11 sequence: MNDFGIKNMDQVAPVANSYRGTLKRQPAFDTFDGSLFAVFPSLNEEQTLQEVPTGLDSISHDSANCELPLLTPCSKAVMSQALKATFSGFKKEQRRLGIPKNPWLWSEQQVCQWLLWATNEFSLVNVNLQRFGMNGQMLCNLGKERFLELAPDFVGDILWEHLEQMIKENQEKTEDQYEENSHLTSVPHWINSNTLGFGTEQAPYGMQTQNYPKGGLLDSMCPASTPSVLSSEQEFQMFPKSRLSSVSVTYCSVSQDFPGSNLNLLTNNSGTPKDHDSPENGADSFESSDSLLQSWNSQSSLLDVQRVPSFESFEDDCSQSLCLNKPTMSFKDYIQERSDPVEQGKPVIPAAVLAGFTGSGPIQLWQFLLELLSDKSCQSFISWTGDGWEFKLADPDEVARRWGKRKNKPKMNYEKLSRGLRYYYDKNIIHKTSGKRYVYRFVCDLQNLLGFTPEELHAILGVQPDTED
# How it was run: as §1
# SPDEF = biological target: T12, SPDEF (Homo sapiens, UniProt O95238 1-335)
# T12 sequence: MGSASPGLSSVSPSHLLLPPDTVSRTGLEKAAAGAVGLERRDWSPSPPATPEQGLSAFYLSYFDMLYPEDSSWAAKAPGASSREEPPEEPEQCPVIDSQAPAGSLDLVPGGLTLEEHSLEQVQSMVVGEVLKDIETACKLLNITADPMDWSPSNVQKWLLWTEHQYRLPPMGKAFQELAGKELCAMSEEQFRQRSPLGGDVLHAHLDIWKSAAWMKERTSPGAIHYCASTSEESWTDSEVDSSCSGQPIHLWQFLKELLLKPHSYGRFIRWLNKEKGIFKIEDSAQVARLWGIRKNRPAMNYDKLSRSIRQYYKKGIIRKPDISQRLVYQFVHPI
# How it was run: as §1
# ETV3 = biological target: T13, ETV3 (Homo sapiens, UniProt P41162-2 1-143)
# T13 sequence: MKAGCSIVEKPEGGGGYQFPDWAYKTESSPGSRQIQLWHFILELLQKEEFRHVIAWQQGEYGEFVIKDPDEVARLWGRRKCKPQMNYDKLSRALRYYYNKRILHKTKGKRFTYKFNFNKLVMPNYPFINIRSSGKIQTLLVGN
# How it was run: as §1
# ETV6 = ETV6 (Homo sapiens, UniProt P41212 1-452)
# Chain of ETV6 (P41212 whole entry): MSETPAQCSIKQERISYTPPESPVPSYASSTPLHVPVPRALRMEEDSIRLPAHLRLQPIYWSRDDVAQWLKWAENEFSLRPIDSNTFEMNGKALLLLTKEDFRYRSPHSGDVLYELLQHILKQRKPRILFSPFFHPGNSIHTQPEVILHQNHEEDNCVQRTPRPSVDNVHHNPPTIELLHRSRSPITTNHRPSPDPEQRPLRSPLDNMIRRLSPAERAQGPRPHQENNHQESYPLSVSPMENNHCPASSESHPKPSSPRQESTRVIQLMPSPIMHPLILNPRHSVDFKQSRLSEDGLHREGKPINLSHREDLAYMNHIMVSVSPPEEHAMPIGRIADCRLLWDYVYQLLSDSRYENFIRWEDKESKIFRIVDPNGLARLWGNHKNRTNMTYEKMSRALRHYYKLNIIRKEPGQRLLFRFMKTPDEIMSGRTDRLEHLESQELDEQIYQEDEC
# How it was run: as §1
sequence,measurement,setting,value
CTAGCG,binding signal,ELK1,"1.12 fold enrichment (6-mer frequency, TF over GST control)"
same,binding signal,GABPA,"1.32 fold enrichment (6-mer frequency, TF over GST control)"
same,binding signal,ERG,"1.19 fold enrichment (6-mer frequency, TF over GST control)"
same,binding signal,ELF1,"1.11 fold enrichment (6-mer frequency, TF over GST control)"
same,binding signal,EHF,"1.18 fold enrichment (6-mer frequency, TF over GST control)"
same,binding signal,SPIB,"1.17 fold enrichment (6-mer frequency, TF over GST control)"
same,binding signal,FEV,"1.15 fold enrichment (6-mer frequency, TF over GST control)"
same,binding signal,ETV5,"1.22 fold enrichment (6-mer frequency, TF over GST control)"
same,binding signal,ELF4,"1.1 fold enrichment (6-mer frequency, TF over GST control)"
same,binding signal,ELK4,"1.16 fold enrichment (6-mer frequency, TF over GST control)"
same,binding signal,ETV2,"1.09 fold enrichment (6-mer frequency, TF over GST control)"
same,binding signal,ELF3,"1.05 fold enrichment (6-mer frequency, TF over GST control)"
same,binding signal,ETV1,"1.17 fold enrichment (6-mer frequency, TF over GST control)"
same,binding signal,ERF,"1.31 fold enrichment (6-mer frequency, TF over GST control)"
same,binding signal,ETV3L,"1.07 fold enrichment (6-mer frequency, TF over GST control)"
same,binding signal,ETS2,"1.18 fold enrichment (6-mer frequency, TF over GST control)"
same,binding signal,SPDEF,"1.1 fold enrichment (6-mer frequency, TF over GST control)"
same,binding signal,ETV3,"1.15 fold enrichment (6-mer frequency, TF over GST control)"
same,binding signal,ETV6,"1.08 fold enrichment (6-mer frequency, TF over GST control)"
